PMC4552634, “A New Set of Chemical Starting Points with Plasmodium falciparum Transmission-Blocking Potential for Antimalarial Drug Discovery” (PLoS ONE, 2015)
Like-named read-outs stand apart in the source and are kept apart here. The whole screen tested about 13,000 compounds, of which about 3,200 (25%) showed an effect of 50% or more. This is one part of the list.

System: P. falciparum stage V gametocytes
Set-up: BacTiter-Glo ATP luminescence viability of purified stage V gametocytes in 384-well plates, per cent inhibition versus DMSO
Details: 48 h, 5 µM, inhibitor

| Compound | % Inhibition | % Inhibition (% Inhibition) |
| --- | --- | --- |
| Cc1ccc(S(=O)(=O)N2CCN(C(=O)c3cc(-c4cccs4)[nH]n3)CC2)c(C)c1 [TCMDC-124700] | 26.64% | – |
| COc1ccc(CC2(c3ccc(F)cc3)N=C(N)N(CCCc3ccccc3)C2=O)cc1 (stereo not drawn) [TCMDC-136462] | -20.11% | – |
| O=c1[nH]c(NCCCNCc2cc3c(Cl)cc(Cl)cc3[nH]2)nc2ccsc12 [TCMDC-139925] | -0.4742% | – |
| Cn1cncc1C(=O)Nc1ccc(-c2cccc(-c3nc4ccc(F)cc4[nH]3)c2)cc1 [TCMDC-137056] | 28.45% | – |
| COc1ccccc1NC(=O)CSc1nc2cccnc2n1-c1ccccc1OC [TCMDC-123645] | 66.58% | – |
| COc1cccc(-c2cnc(N)c(-c3nc4cc(Cl)c(F)cc4[nH]3)c2)c1 [TCMDC-138792] | 26.62% | – |
| COc1cc(Cc2cnc(N)nc2N)ccc1OCc1ccc(F)c(F)c1 [TCMDC-138591] | 9.532% | – |
| CCCCCn1c(Sc2ccc(C#N)c([N+](=O)[O-])c2)nnc1-c1ccccc1 [TCMDC-135606] | 38.34% | – |
| O=c1cc(NCCCNC2CCOc3c(Cl)cccc32)[nH]c2ccccc12 (stereo not drawn) [TCMDC-139551] | -16.88% | – |
| O=C(NC1CCN(c2ccnc3cc(Cl)ccc23)C1)c1ccc(C(F)(F)F)cc1 (stereo not drawn) [TCMDC-133661] | 38.8% | – |
| CNc1nc(NN=Cc2ccccc2Cl)nc(Nc2cccc(C(F)(F)F)c2)n1 [TCMDC-124188] | -11.55% | – |
| COc1ccc(Nc2ncc3c(-c4cccc(NC(=O)c5ccc(N)cc5)c4)c[nH]c3n2)cc1OC [TCMDC-135250] | -78.65% | – |
| COc1cccc2cc(C(=O)N[C@@H](CC(C)C)C(=O)N[C@H](/C=N/N(C)C(=O)OC(C)(C)C)CC(=O)OC(C)(C)C)oc12 [TCMDC-136092] | 4.382% | – |
| CCN(CCCN1CCCCC1)c1nccc(Nc2ccc(Cl)cc2)n1 [TCMDC-137046] | 6.161% | – |
| CN(C)c1ccc2nc(N)nc(N)c2c1Cl [TCMDC-137862] | -17.95% | – |
| O=C1C2C(c3ccc(Cl)c(Cl)c3)N3CC(OCc4ccccc4)CC3(C(=O)O)C2C(=O)N1c1ccc(Br)cc1 (stereo not drawn) [TCMDC-139263] | 16.51% | – |
| CN(CCc1ccccn1)c1cccc2c1nc(-c1cccnc1)n2CCNCc1ccccc1 [TCMDC-133439] | -10.58% | – |
| Cc1c(CNCCCNc2nc3ccccc3[nH]2)[nH]c2cc(Cl)cc(Cl)c12 [TCMDC-139964] | 2.559% | – |
| Cc1cc(N2CCCCC2)nc2ccc(NC(=O)c3cccc([N+](=O)[O-])c3)cc12 [TCMDC-124423] | 6.095% | – |
| Cc1[nH]c2cc(Cl)ccc2c1C1=CCN(CCCCC2(C)C(=O)Nc3ccccc32)CC1 (stereo not drawn) [TCMDC-140945] | -53% | – |
| N#Cc1ccc(NC(=O)Nc2ccc3c(c2)CCN(C2CCC2)CC3)cc1 [TCMDC-135861] | 25.77% | – |
| C(=N\Nc1nccc2sc(-c3cccnc3)cc12)/c1cccnc1 [TCMDC-135297] | -1.822% | – |

| Compound | % Inhibition | % Inhibition (% Inhibition) |
| --- | --- | --- |
| CC[C@H]1CN2CCc3c([nH]c4ccccc34)[C@@H]2C[C@@H]1CC1c2cc(OC)c(OC)cc2CCN1C (stereo partly drawn) [TCMDC-142011] | -85.21% | – |
| O=C(C=Cc1cccc(F)c1)NC1CCC(CCN2CCc3ccc(-c4cnccn4)cc3CC2)CC1 (stereo not drawn) [TCMDC-140326] | -57.13% | – |
| C=C[C@]1(C)C[C@@H](OC(=O)CNC[C@@H](O)CN2C[C@H](c3ccnc4ccc(OC)nc34)OC2=O)[C@]2(C)[C@H](C)CC[C@]3(CCC(=O)[C@H]32)[C@@H](C)[C@@H]1O [TCMDC-135366] | -2.122% | – |
| COc1ccc2nccc(N3CCN(CCNCc4ccc5c(n4)NC(=O)CO5)CC3)c2n1 [TCMDC-141968] | 1.504% | – |
| O=C(CSc1nccn1C1CCCCC1)Nc1cc(C(F)(F)F)ccc1Cl [TCMDC-124949] | 15.12% | – |
| CCCCCC(=O)NCC(NCCCNc1cc(=O)c2ccccc2[nH]1)c1cc(Br)cc(Br)c1 (stereo not drawn) [TCMDC-140316] | 24.17% | – |
| COc1ccc2cc(-c3nc(-c4c(Cl)cccc4Cl)[nH]c3-c3ccnc(NCCCN4CCN(C)CC4)c3)ccc2c1 [TCMDC-141250] | 55.44% | – |
| O=C(/C=C/c1ccsc1)N1CCC(CCN2CCC(c3c[nH]c4ccccc34)CC2)CC1 [TCMDC-140263] | 102.1% | – |
| CN1CCCC(CN2CCN(Cc3cccc(-c4csc(-c5nc6ccccc6[nH]5)c4)c3)CC2)C1 (stereo not drawn) [TCMDC-133913] | 1.76% | – |
| Cc1ccc(NC(=O)c2cccc(CN3CCCN(CC4CCCCC4)CC3)c2)cc1F [TCMDC-135958] | -34.77% | – |
| O=C(Nc1ccc(-c2ccc(-c3nc4cc(C(F)(F)F)ccc4[nH]3)s2)cc1)c1ccoc1 [TCMDC-136842] | -23.12% | – |
| CCc1cn2c3c(cc(C(=O)N[C@@H](Cc4ccccc4)[C@H](O)CNC4CCOCC4)cc13)N(C(C)C)S(=O)(=O)CC2 [TCMDC-135506] | 37.66% | – |
| COc1cccc(NC(=O)c2ccc(NCCCN3CCC(C)CC3)c([N+](=O)[O-])c2)c1 [TCMDC-125690] | 0.09701% | – |
| CC[C@H](C)CNC(=O)c1ccnc(-c2ccc(CNCCCc3ccccc3)cc2)c1 [TCMDC-134251] | 81.79% | – |
| COc1ccc(-c2onc(C(F)(F)F)c2-c2ccc(Br)cc2)c(O)c1 [TCMDC-125235] | 3.062% | – |
| CC(=O)N(Cc1ccccc1-c1cccc(CNCCc2ccccc2)c1)C1CCN(Cc2ccccc2)CC1 [TCMDC-140524] | 45.75% | – |
| CN1C2CCC1c1cc(NC(=O)c3cc(-c4ccc(Cl)cc4)cs3)ccc12 (stereo not drawn) [TCMDC-134192] | -60.68% | – |
| O=C(Nc1cccc(F)c1)N[C@H]1CCN(CCCCCNC(=O)C2CC2c2ccc(Cl)c(Cl)c2)C1 (stereo partly drawn) [TCMDC-136261] | -0.7596% | – |
| Cc1cc(N2CCCC2)nc(Nc2ccc(NC(=O)c3ccc4c(c3)OCO4)cc2)n1 [TCMDC-124955] | -35.01% | – |
| CCC(CC(NCCCCNC(=O)c1ccc(NC(=O)c2ccc(Cl)cc2)cc1)c1ccccc1)c1ccccc1OC (stereo not drawn) [TCMDC-138580] | – | -0.1612% |
| CC(C)(C)c1ccc(CNC(=O)COc2ccc(-c3nnc(-c4cccc([N+](=O)[O-])c4)o3)cc2[N+](=O)[O-])cc1 [TCMDC-134986] | -5.433% | – |
| CN1CCCc2ccc(NC(=O)c3cc(-c4ccc(Cl)cc4)cs3)cc2C1 [TCMDC-133946] | 39.01% | – |

| Compound | % Inhibition | % Inhibition (% Inhibition) |
| --- | --- | --- |
| O=C(Nc1ccc(N2CCC(Nc3ccccn3)CC2)cc1)c1cnc(Cl)c(Cl)c1 [TCMDC-134629] | 28.05% | – |
| O=[N+]([O-])c1cccc(-n2nc(NCc3ccc(Cl)cc3)nc2-c2ccc(F)c(C(F)(F)F)c2)c1 [TCMDC-133541] | 77.17% | – |
| CCc1cc(-c2onc(C)c2-c2cc3ccccc3o2)c(O)cc1OC [TCMDC-125148] | 5.13% | – |
| COc1ccc2nccc([C@@H](O)CN3CCC(NCc4cc5ccccn5n4)CC3)c2c1 [TCMDC-141025] | 65.1% | – |
| OC(CNCc1ccco1)Cn1c2ccc(Br)cc2c2cc(Br)ccc21 (stereo not drawn) [TCMDC-124071] | 6.388% | – |
| O=C(NCCCCN1CCC(c2ccc3c(c2OCCN2CCCC2)CCCC3)CC1)c1ccc(-c2ccc(C(F)(F)F)cc2)cc1 [TCMDC-138768] | 107.4% | – |
| O=C(NCCCCN1CCC(c2ccc3c(c2OCCN2CCCC2=O)CCCC3)CC1)c1ccc(-c2ccc(C(F)(F)F)cc2)cc1 [TCMDC-138773] | 108.1% | – |
| O=C(NCCN1CCOCC1)c1ccc(CNC(=O)c2ccc(O)c(-c3ccc(Cl)c(Cl)c3)c2)cc1 [TCMDC-140852] | 5.208% | – |
| C=CC(C)C1OC(=O)c2cc(OC)cc(OC)c21 (stereo not drawn) [TCMDC-138676] | 102.9% | – |
| c1cc(CNC2Cc3ccc(-c4cccs4)cc3C2)cc(-n2ccnc2)c1 (stereo not drawn) [TCMDC-134830] | -2.028% | – |
| Cc1ccc(O)cc1Nc1c(C(N)=O)cnc2ccc(-c3cncs3)cc12 [TCMDC-138565] | 46.98% | – |
| CCOc1ccc(C2CCN(CCCCNC(=O)c3ccc(NC(=O)c4ccc(Cl)cc4)cc3)CC2)c(CC)c1 [TCMDC-138357] | 26.78% | – |
| O=C(Nc1ccccc1)N(Cc1ccc(-c2cccc(CNCc3ccc4c(c3)OCO4)c2)cc1)C1CCN(Cc2ccccc2)CC1 [TCMDC-140603] | 101.1% | – |
| CCN(CCNC(=O)Nc1cc(C(F)(F)F)cc(C(F)(F)F)c1)c1cccc(C)c1 [TCMDC-140386] | -30.95% | – |
| CCCNCc1ccc(-c2ccc(CN(Cc3cnc(C)cn3)C(=O)CC#N)cc2)nc1 [TCMDC-141527] | 78.38% | – |
| COC(=O)c1ccc(NC(=O)Nc2cccc(CCNCc3ccccc3)c2)cc1 [TCMDC-141910] | 76.66% | – |
| Cc1cc(C(=O)Nc2ccc(C)c(-c3nc(N(C(=O)c4ccc(F)c(C)c4)C4CCNCC4)nc4c3ccc(=O)n4-c3c(F)cccc3F)c2)ccc1F [TCMDC-135913] | 55.46% | – |
| CCOc1ccc(C(Cc2ccccc2)NC(=O)c2cccnc2)cc1OCC (stereo not drawn) [TCMDC-124519] | 50.66% | – |
| CCN(CC)CCN(Cc1ccc(-c2ccc(C(F)(F)F)cc2)cc1)C(=O)Cn1c(CCc2c(F)cc(F)cc2F)nc(=O)c2ccccc21 [TCMDC-140967] | 61.03% | – |
| O=C(Nc1ccc(-c2ccc(-c3nc4cc(C(F)(F)F)ccc4[nH]3)s2)cc1)c1c[nH]cn1 [TCMDC-136933] | 1.444% | – |
| CCCCN(CCCC)CCCCNc1c2ccccc2nc2ccccc12 [TCMDC-137461] | 102% | – |
| COc1ccc(CCn2c(=N)c(C(=O)NCc3cccnc3)cc3c(=O)n4ccccc4nc32)cc1 [TCMDC-124471] | 25.4% | – |
